The panel holds about 83,000 compounds, 20% with a hit somewhere; the sample as a whole holds those more often.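 Activity criterion: percent growth below 10, measured after cells in 96-well plates were exposed to a single compound concentration for 48 hours.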 The source made the active and inactive calls.

In this assay the test system is KM12 colon. The assay is described as follows: NCI-60 one-dose screen, 48 h (100 = growth as untreated, 0 = no growth, -100 = all killed). As to conditions: 10 µM unless noted.
For `O=C1N=c2cc3c(cc2=C/C1=C/c1sc(=S)n(CCc2ccc(O)cc2)c1O)OCCO3`, the growth is 52.5% (inactive).

For `O=Cc1c[nH]c2ccc(-c3csc4ccccc34)cc12`, the growth was 2.08% (active).

Turning to `O=C(Nc1ccccc1)Nc1cccc(Oc2nnc(Cl)c3ccccc23)c1`, the growth is 43.6% (inactive).

For `NC(=O)c1ccc[n+]([C@@H]2O[C@H](COP(=O)([O-])OP(=O)(O)OC[C@H]3O[C@@H](n4cnc5c(N)ncnc54)[C@H](O)[C@@H]3O)[C@@H](O)[C@H]2O)c1`, the growth was 101% (inactive).

Regarding `O=C1CCc2c(sc3[nH]c(=S)n(-c4ccc(OC(F)(F)F)cc4)c(=O)c23)C1`, the growth is 10.8% (inactive).

In the case of `CC1(C)CC[C@]2(C(=O)N3CCOCC3)CC[C@]3(C)C(=CC[C@@H]4[C@@]5(C)CC[C@H](OC(=O)c6cccnc6)C(C)(C)[C@@H]5CC[C@]43C)[C@@H]2C1`, the growth is 53.5% (inactive).

As for `COC(=O)[C@]12CC[C@@H](C)[C@H](C)[C@@H]1C1=CC[C@@H]3[C@@]4(C)C(C=O)=C[C@@](C)(COC(=O)c5ccco5)C4=CC[C@@]3(C)[C@]1(C)CC2`, the growth is 8.54% (active).

Turning to `O=[N+]([O-])c1ccc(-c2cc(-c3ccc(Nc4nc(Nc5ccc(Cl)cc5)nc(Nc5ccc(Cl)cc5)n4)cc3)no2)cc1`, the growth was 105% (inactive).

Take `CCCCCS(=O)(=O)Nc1ccc(C(=O)O)cc1`: the growth was 103% (inactive).

`COc1ccc(-c2ccc3c(c2)sc2nc(-c4ccc(F)cc4)cn23)cc1`: the growth is 64.8% (inactive).

Regarding `NC(=N\N=C/c1ccccc1[N+](=O)[O-])/C(N)=N\N=C/c1ccccc1[N+](=O)[O-]`, the growth is 104% (inactive).

On to `O=C(COc1ccc(/C=C2\Oc3ccccc3C2=O)cc1)Nc1nc2c(s1)CCCC2`, for which the growth is -75% (active).

Consider `O=[N+]([O-])c1ccc(OCCO)cc1`, for which the growth was 106% (inactive).

On to `Cn1cc2c(c1)-c1nc(Nc3ccccc3)ncc1CC2`, for which the growth is 11.9% (inactive).

For `CC1=C(SCCC(=O)OC(C[Se]C2=C(C)C(=O)c3ccccc3C2=O)C(=O)NCCCCCC(=O)OCc2ccccc2)C(=O)c2ccccc2C1=O` (stereo not drawn), the growth was 19.8% (inactive).

For `CC/C=C\C/C=C\C[C@H](O)C/C=C1/C(=O)C=C[C@@H]1C/C=C\CCCC(=O)O`, the growth is 6.23% (active).

In the case of `COc1cccc(Nc2nccc(Nc3ccc4[nH]ncc4c3)n2)c1`, the growth is -44.3% (active).

As for `COc1cccc(-c2nn(-c3ccccc3)cc2-c2ccnc(NCCNC(=O)c3ccccc3)c2)c1`, the growth was 57.3% (inactive).

As to `COc1ccccc1CNCCCN1C(=O)c2ccc3c4c(ccc(c24)C1=O)C(=O)N(CCCNCCCCN)C3=O`, the growth is -15.8% (active).

With `COc1ccc2cc(-c3cc(OC)c(OC)c(OC)c3)c(=O)oc2c1`, the growth was 65.8% (inactive).

Turning to `NC(=S)Nc1cccc(O)c1`, the growth was 106% (inactive).

Consider `CCCCn1c(=O)c2c(nc3n2CCCN3CCc2ccc(OCC(=O)NCCN(CC)CC)cc2)n(CCCC)c1=O`, for which the growth is 77.5% (inactive).

Turning to `COc1cc2c(cc1-c1c(C)noc1C)ncc1nc(C3CCC(F)(F)CC3)n(C3CCC(OC(F)F)CC3)c12` (stereo not drawn), the growth was 51.4% (inactive).

As to `CCN1CCN(c2cc(C)nc(NCc3cc(Nc4ccnc5cc(Cl)ccc45)ccc3F)n2)CC1`, the growth is 82.7% (inactive).

For `CCCCc1ccc(Nc2ccc(Nc3ccc(CCCC)cc3S(=O)(=O)O)c3c2C(=O)c2ccccc2C3=O)c(S(=O)(=O)O)c1`, the growth was 96.9% (inactive).

In the case of `N#Cc1c(-c2cccc(Cl)c2)cc(-c2cccc(Cl)c2)[nH]c1=O`, the growth was 56.1% (inactive).

Regarding `Cc1cccc(Cc2cnc(NC(=O)/C=C/c3ccco3)s2)c1`, the growth is 13.3% (inactive).

On to `N#CC1=C(c2ccc(Br)cc2)NC(SCC(=O)c2ccc(Br)cc2)NC1=O` (stereo not drawn), for which the growth was 101% (inactive).

Regarding `C[C@H](NC(=O)[C@@H]1CSSC[C@@H](NC(=O)c2nc3ccccc3cc2O)C(=O)NCC(=O)N1C)c1ccccc1`, the growth was 19.8% (inactive).

`Cc1c2c(c(C)c3c1oc1cc(O)ccc13)C(=O)N(CCN1CCCCC1)C2=O`: the growth was 83.9% (inactive).

Take `CCCCCCCCCCCCCCCCCCOc1ccc(CC(=O)OCC[N+]2(C)CCCC2)cc1`: the growth is 101% (inactive).

As for `COc1cccc(-c2nn(-c3ccccc3)cc2-c2ccnc(NCCCNC(=O)c3ccc(F)cc3)c2)c1`, the growth is 18.7% (inactive).

On to `COC(=O)[C@H](CSC)N(C)C(=O)[C@@H]1CSSC[C@@H](NC(=O)c2nc3ccccc3cc2O)C(=O)NCC(=O)N1C`, for which the growth is 50.6% (inactive).

`COc1cccc(/C=C/C(=O)c2c(C)nc3ccccc3c2/C=C/c2ccc(C)cc2)c1OC`: the growth is 65.6% (inactive).

On to `COc1ccc(S(=O)(=O)NCCNc2nccc(-c3c(-c4cccc(F)c4)nc4sccn34)n2)cc1`, for which the growth was 18.3% (inactive).

Regarding `COc1cccc(C(=O)NCCNc2cc(-c3cn(-c4ccccc4)nc3-c3cccc(OC)c3)ccn2)c1`, the growth is 41.5% (inactive).

In the case of `CCCCOc1nc2ccccc2cc1C1CNC(=O)c2ccccc2N1` (stereo not drawn), the growth was 23.9% (inactive).

`O=C(CCc1nnc(CN(c2ccccc2)c2ccccc2)o1)c1nc2ccccc2[nH]1`: the growth was 99.8% (inactive).

(Values after PubChem BioAssay (NCI).)
